Here are results for 36 compounds from PubChem BioAssay.

The test system of this assay is PRMT1 (protein arginine N-methyltransferase 1). The assay is described as follows: small molecules binding arginine methyltransferase PRMT1 – biochemical, small-molecule microarray, 635 nm fluorescence, primary screen (AID 1088). The conditions noted are these: higher = more signal.
Compound `N#Cc1ccc(NN2C(C(O)c3ccc(Br)cc3)C=CC3C(=O)N(c4ccccc4)C(=O)C32)cc1` (stereo unspecified) gave a composite z-score of 0.751. `CC1CC/C=C\[C@H]2OC34C=CCN(c5ccc(Cl)cc5)C(=O)[C@H]3N(C(C)CO)C(=O)[C@]4(C)C2C(=O)O1` (stereo partly specified) returned a composite z-score of -0.678.

The compound `CO[C@H]1O[C@H](CO)[C@@H](OC(=O)Nc2ccc(Br)cc2)[C@@H]2OC(=O)[C@@H](Cc3ccccc3)C/C=C/C[C@H](Cc3ccccc3)C(=O)O[C@@H]12` gave a composite z-score of 1.44.

In the case of `CCOC(=O)C[C@H]1[C@H](OC(=O)c2cc3ccccc3oc2=O)[C@@H](NC(=O)c2ccccc2)c2cc(OCCCO)ccc2N1C(=O)c1ccccc1`, the composite z-score was 0.58.

`O=C1OCCC=C[C@H]2OC34C=CCN(c5ccc6ccccc6c5)C(=O)[C@H]3N(CCCO)C(=O)[C@@H]4C12` (stereo partly specified) showed a composite z-score of -1.63. `O=C1C2C=CC(C(O)C3CC=CCC3)N(Nc3ccccc3)C2C(=O)N1c1ccccc1` (stereo unspecified) showed a composite z-score of 1.24. As for `Cc1ccc(S[C@]2(C(=O)NC(C)C)CC(=O)N(Cc3cc(C(F)(F)F)cc(C(F)(F)F)c3)[C@@H]2c2ccc(CO)cc2)cc1`, the composite z-score was -0.44. The result for `CCOC(=O)C[C@H]1[C@H](OC(=O)c2ccccc2-c2ccccc2)[C@@H](NC(=O)c2ccc3ccccc3n2)c2cc(OCCCO)ccc2N1C(=O)Cc1ccc(OC)cc1` reads 0.115; that for `CC(C)c1ccc(NN2C(C(O)c3ccc(C#N)cc3)C=CC3C(=O)N(c4ccccc4)C(=O)C32)cc1` (stereo unspecified), 1.54; that for `CCC#CCN(Cc1ccccc1Br)[C@H](/C=C/C1CC1)[C@@H](O)Cc1ccccc1`, -0.134. Turning to `C=C[C@@H](OC)[C@H](OC(=O)Nc1ccc(OC)cc1)c1ccc(O)c(F)c1`, the composite z-score is 0.882. As to `C=CCC(OC(C)=O)[C@@H]1[C@@H](N(Cc2ccc(-c3cccc(C(F)(F)F)c3)o2)C(=O)c2ccc(-c3ccccc3)cc2)c2cc(OCCCO)ccc2N1C(=O)Cc1ccc2ccccc2c1` (stereo partly specified), the composite z-score was -0.457.

Compound `CCOC(=O)C1=C[C@@H](c2ccccc2)N(S(=O)(=O)c2ccc(C)cc2)[C@H]1c1ccc(OC)cc1` returned a composite z-score of 1.24.

The compound `CS(=O)(=O)CCOC(=O)C1=CC(CCCO)=CC(c2ccc(CN3CCCC3)cc2)N(Cc2sc3ccccc3c2Cl)C=C1C(=O)OCCS(C)(=O)=O` (stereo unspecified) registered a composite z-score of 1.54.

In turn, `CCOC(=O)C[C@H]1[C@H](OC(=O)Cc2ccc3c(c2)OCO3)[C@@H](NC(=O)c2ccc3ccccc3n2)c2cc(OCCCO)ccc2N1C(=O)c1ccc2ccccc2n1` had a composite z-score of 0.755.

In turn, `C=CCC(OC(C)=O)[C@@H]1[C@@H](N(Cc2ccc(-c3ccccc3)cc2)C(=O)c2ccc(-c3ccccc3)cc2)c2cc(OCCCO)ccc2N1C(=O)c1ccc2ccccc2c1` (stereo partly specified) yielded a composite z-score of 0.636. Under `Cc1ccc(NN2C(C(O)c3c(F)cccc3Cl)C=CC3C(=O)N(C4CCCCC4)C(=O)C32)cc1` (stereo unspecified) stands 1.43; under `CN(C)C(=O)[C@]1(Cc2ccccc2CN=[N+]=[N-])N=C(c2ccc(OCCCO)cc2)O[C@@H]1c1ccccc1`, 1.57. Consider `Cc1ccc(S[C@]2(C(=O)O)CC(=O)N(C3CCCCC3)[C@@H]2c2ccc(CO)cc2I)cc1`, for which the composite z-score was 1.5.

Turning to `CCOC(=O)C[C@H]1[C@H](OC(=O)c2cc3ccccc3oc2=O)[C@@H](NC(=O)CC(C)C)c2cc(OCCCO)ccc2N1C(=O)c1ccc2ccccc2n1`, the composite z-score is 1.04. Consider `CCOC(=O)C[C@H]1[C@H](OC(=O)c2ccc(-c3ccccc3)cc2)[C@@H](NC(=O)CC(C)C)c2cc(OCCCO)ccc2N1C(=O)c1ccc2ccccc2n1`, for which the composite z-score is -0.069.

`CCOC(=O)C[C@H]1[C@H](OC(=O)c2ccc(C(=O)c3ccccc3)cc2)[C@@H](NC(=O)c2ccc3ccccc3n2)c2cc(OCCCO)ccc2N1C(=O)Cc1ccc(OC)cc1` returned a composite z-score of 0.517.

For the compound `COc1ccc([Si](C)(C)[C@@H]2[C@@H](CC(=O)N(CCO)Cc3ccccc3)O[C@]3(C(=O)N(Cc4cccc(N5CCCCC5=O)c4)c4ccccc43)[C@H]2C)cc1`, the composite z-score is 1.42. For `COC(=O)[C@]1(CCS(=O)(=O)c2ccccc2)N=C(c2ccc(OCCCO)cc2)O[C@@H]1c1ccccc1N=[N+]=[N-]`, the composite z-score amounted to 1.54. With `COC(=O)[C@@]1(Cc2ccccc2)[C@H]2c3cc(C(=O)N4CCCC4)n(CCc4ccccn4)c3C[C@H]2CN1C(=O)c1ccccc1`, the composite z-score came to 0.123. With `CCCN1C(=O)[C@@]2(Cc3ccccc31)N=C(c1ccc(OCCCO)cc1)O[C@H]2c1ccccc1`, the composite z-score stood at 1.46. As to `COC(=O)[C@@]1(Cc2ccc(F)cc2)[C@H]2c3cc(C(=O)N(C)C)n(Cc4ccc(OC(F)(F)F)cc4)c3C[C@H]2CN1C(=O)c1ccccc1`, the composite z-score is -1.21. On to `CC(=O)N1CC2(CC2)CC1c1ccccc1` (stereo unspecified), for which the composite z-score was 0.594. The compound `CC(C)[Si](C#CCCCC#N)(O[C@H](c1ccccc1)c1cn(Cc2ccccc2)nn1)C(C)C` showed a composite z-score of 1.36. Turning to `COCCOC(=O)N1C(=O)[C@@]2(c3cc(C#CC4(O)CCCCCC4)ccc31)[C@H](c1ccc(O)cc1)N1[C@H](c3ccccc3)[C@H](c3ccccc3)OC(=O)[C@H]1[C@@H]2C(=O)N1CCN(c2ncccn2)CC1`, the composite z-score is 1.55. Compound `CC1=C2[C@@H](CCc3ccccc3)OB(O)C[C@@H]2[C@@H]2C(=O)N(Cc3ccccc3)C(=O)[C@@H]2C1` had a composite z-score of 0.433.

With `CCOC(=O)C[C@H]1[C@H](OC(=O)Cc2ccc3c(c2)OCO3)[C@@H](NC(=O)C2CCCCC2)c2cc(OCCCO)ccc2N1C(=O)c1ccccc1`, the composite z-score was found to be 1.05.

With `COCCCNC(=O)[C@@]1(CCC(=O)OC(C)(C)C)N=C(c2ccc(OCCCO)cc2)O[C@H]1c1ccccc1N=[N+]=[N-]`, the composite z-score was 1.27. In turn, `[N-]=[N+]=Nc1ccccc1C[C@]1(C(=O)NCC(O)CO)COC(c2ccc(OCCCO)cc2)=N1` (stereo partly specified) showed a composite z-score of 0.149.

Compound `CCCC[C@@H](O)C1=C(COC)C[C@H]2C(=O)N(C)C(=O)[C@H]2[C@H]1CO` had a composite z-score of 0.0449. In turn, `CCCCCCc1nc(Cc2cc(OC)c(OC)c(OC)c2)cc2c1[Si](C(C)C)(C(C)C)OC2` returned a composite z-score of -0.114.
